Records with an inconclusive call do not appear. A call without a number means that no potency is given here. Active and inactive are the calls of the source. Unless noted, calls come from the whole dose curve; as a rule, active = well fitted curve in the direction sought with a large enough effect; inconclusive = small, poorly fitted or top-dose-only effect, or another doubt; inactive = no such curve, though single readings can be large; an effect the other way counts as inactive or inconclusive.
Assays:
[1] = molecular target: Luciferin 4-monooxygenase (Photinus pyralis) (UniProt P08659); test: Biochemical firefly luciferase enzyme assay for NPC (AID 624030);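 note: purified P. pyralis luciferase at 10 nM with luciferin and ATP substrate; series mostly up to about 59 µM; nearly all actives have a fitted effect of over 70% in size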
How it was run: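 Purified P. pyralis luciferase at 10 nM in 50 mM Tris Acetate (final), luminescence read within 5 minutes of enzyme addition to compounds. Activity normalised to PTC124 versus DMSO; concentration-response curves classed by r2, magnitude and activity.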

[2] = S16 Schwann cell viability assay (CellTiter-Glo assay) (AID 624031); note: nearly all actives have a fitted effect of over 70% in size; note: potency is the fitted concentration of half-maximal effect
How it was run: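 Counter-screen for cytotoxicity: parental S16 rat Schwann cells lacking the PMP22 reporters, treated 24 h with compound, viability from cellular ATP by CellTiter-Glo luminescence, normalized to DMSO (0%) and no-cell wells.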

[3] = S16 Schwann cell PMP22 intronic element firefly luciferase assay (AID 624032); note: nearly all actives have a fitted effect of over 30% in size; note: potency is the fitted concentration of half-maximal effect
How it was run: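 Rat S16 Schwann cells stably carrying firefly luciferase driven by a PMP22 intronic element, in 10% FBS, treated 24 h at 37 C. ONE-Glo luminescence normalized to PTC124 control and DMSO (0%); curves classed by r2, magnitude and activity.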

[4] = S16 Schwann cell PMP22 intronic element beta-lactamase assay (AID 624044; calls by dose curve; note: nearly all actives have a fitted effect of over 15% in size; note: potency is the fitted concentration of half-maximal effect)
How it was run: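 Beta-lactamase reporter under a PMP22 intronic regulatory element in stable S16 rat Schwann cells; 24 h compound exposure. 460 nm blue signal normalized between DMSO (0%) and potassium clavulanate, with 535 nm FRET tracking viability; curves classed by r2 and response.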

Sequence of Luciferin 4-monooxygenase (Photinus pyralis) (P08659 whole entry, looked up): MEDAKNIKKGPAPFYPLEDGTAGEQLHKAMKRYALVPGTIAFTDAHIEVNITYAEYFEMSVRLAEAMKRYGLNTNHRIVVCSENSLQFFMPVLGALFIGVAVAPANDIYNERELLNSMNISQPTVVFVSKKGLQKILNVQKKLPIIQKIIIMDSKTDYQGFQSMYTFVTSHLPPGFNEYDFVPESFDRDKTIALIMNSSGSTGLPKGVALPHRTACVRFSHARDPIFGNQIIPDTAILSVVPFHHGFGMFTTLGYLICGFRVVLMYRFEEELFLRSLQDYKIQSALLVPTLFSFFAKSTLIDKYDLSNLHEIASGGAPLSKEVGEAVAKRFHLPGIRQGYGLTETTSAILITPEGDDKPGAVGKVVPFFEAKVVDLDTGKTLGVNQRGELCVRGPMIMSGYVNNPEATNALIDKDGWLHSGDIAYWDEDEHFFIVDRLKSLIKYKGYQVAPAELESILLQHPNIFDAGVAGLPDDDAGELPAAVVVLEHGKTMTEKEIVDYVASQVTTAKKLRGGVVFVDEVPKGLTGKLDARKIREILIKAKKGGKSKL

Compound	Potency [1]	Potency [2]	Potency [3]	Potency [4]
CCCCCCCC/C=C\CCCCCCCC(=O)NCc1ccc(O)c(OC)c1	inactive	inactive	4.55 µM (active)	12.6 µM (active)
C[N+](C)(C)CCCCCCCCCC[N+](C)(C)C		inactive	inactive	
CCOC(=O)C1=C(C)NC(C)=C(C(=O)OC)C1c1cccc([N+](=O)[O-])c1 (configuration not stated)	inactive	inactive		inactive
COc1cc2c(cc1OC)-c1cc(=Nc3c(C)cc(C)cc3C)n(C)c(=O)n1CC2	inactive	32.2 µM (active)	6.42 µM (active)	22.4 µM (active)
COC(=O)C1=C(C)NC(C)=C(C(=O)OC(C)(C)CN(C)CCC(c2ccccc2)c2ccccc2)C1c1cccc([N+](=O)[O-])c1 (configuration not stated)	inactive		22.8 µM (active)	inactive
COC(=O)C1=C(C)NC(C)=C(C(=O)OCCN(C)Cc2ccccc2)C1c1cccc([N+](=O)[O-])c1 (configuration not stated)	inactive	16.1 µM (active)	5.1 µM (active)	inactive
CC(C)[N+](C)(CCOC(=O)C1c2ccccc2Oc2ccccc21)C(C)C	inactive	inactive	inactive	
CC(=O)[C@]1(O)Cc2c(O)c3c(c(O)c2[C@@H](O[C@H]2C[C@H](N)[C@H](O)[C@H](C)O2)C1)C(=O)c1ccccc1C3=O	inactive	32.2 µM (active)	inactive	0.0999 µM (active)
C[N+](C)(C)CCOC(N)=O	inactive	inactive	inactive	
CCOC(=O)C1=C(C)NC(C)=C(C(=O)OC)C1c1cccc(Cl)c1Cl (configuration not stated)	inactive	inactive		inactive
CCCCCN(CCCCC)C(=O)C(CCC(=O)O)NC(=O)c1ccc(Cl)c(Cl)c1 (configuration not stated)	inactive	inactive	inactive	inactive
c1cc(CN2CCCCC2)cc(OCCCNc2nc3ccccc3s2)c1	inactive		inactive	inactive
C#CCN(C)CCCOc1ccc(Cl)cc1Cl			inactive	inactive
CN(C(=O)CCCOc1ccc2[nH]c(=O)ccc2c1)C1CCCCC1	inactive	inactive		inactive
CCn1ccnc1CC1COc2ccccc2O1 (configuration not stated)	inactive	inactive	inactive	
CCCN(CCC)CCc1cccc2c1CC(=O)N2	inactive	inactive	inactive	
CC(=O)OCC1=C(C(=O)O)N2C(=O)[C@@H](NC(=O)Cc3cccs3)[C@H]2SC1	inactive	inactive	inactive	inactive
CCN(CC)CC(=O)Nc1c(C)cccc1C	inactive	inactive	inactive	inactive
CN1C[C@H](C(=O)N[C@]2(C)O[C@@]3(O)[C@@H]4CCCN4C(=O)[C@H](Cc4ccccc4)N3C2=O)C[C@@H]2c3cccc4[nH]cc(c34)C[C@H]21	inactive			inactive
NC(Cc1ccc(Cl)cc1)C(=O)O (configuration not stated)	inactive	inactive	inactive	
CC1=C(C)C(=O)C(CCCCC#CCCCC#CCO)=C(C)C1=O	inactive			inactive
OC(CCN1CCCCC1)(c1ccccc1)C1CCCCC1 (configuration not stated)	inactive	inactive	inactive	
O=C1NCN(c2ccccc2)C12CCN(CCCC(c1ccc(F)cc1)c1ccc(F)cc1)CC2	inactive		25.6 µM (active)	
NC(N)=NC(=O)Cc1c(Cl)cccc1Cl	inactive	inactive	inactive	inactive
COCC(=O)O[C@]1(CCN(C)CCCc2nc3ccccc3[nH]2)CCc2cc(F)ccc2[C@@H]1C(C)C	inactive	10.2 µM (active)	10.2 µM (active)	25.1 µM (active)
Nc1c2c(nc3ccccc13)CCCC2O (configuration not stated)	inactive		inactive	
CC(C)(C)c1ccc(C(=O)CCCN2CCC(OC(c3ccccc3)c3ccccc3)CC2)cc1	inactive	20.3 µM (active)	20.3 µM (active)	
CN(C)CCN(Cc1cccs1)c1ccccn1	inactive		inactive	
COc1cc(C(=O)OCCCN2CCCN(CCCOC(=O)c3cc(OC)c(OC)c(OC)c3)CC2)cc(OC)c1OC	inactive			15.8 µM (active)
COCCOC(=O)C1=C(C)NC(C)=C(C(=O)OC(C)C)C1c1cccc([N+](=O)[O-])c1 (configuration not stated)	inactive	inactive	16.1 µM (active)	inactive

From PubChem BioAssay (NCATS)
